# High-throughput results as filed in PubChem.
# Compounds with a hit are over-represented: about 10% of the library has one in this group of screens.
# PNC assembly inh: High Content Assay for Compounds that inhibit the Assembly of the Perinucleolar Compartment | PC3M PTB-GFP, PNC prevalence imaging, 16 h; hits give low values | activity change (PNC), negative = inhibition, % at 10 µM | 140,000 compounds, 3.1% hits | AID 2417, 2010;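 active = readout at or below -70, meaning at least 70% loss of cells showing the perinucleolar compartment, a nuclear body marking cancer cells; inconclusive = readout between -30 and a set limit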;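 note: plate controls were DMSO wells for no effect and camptothecin positive control wells for full effect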
#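 Read-out is percentage of cells bearing a perinucleolar compartment, from automated 20x imaging of fixed, Hoechst-stained PC3M PTB-GFP cells. Cells were seeded 4 h, then exposed 16 h to compound (23 nl of library stock) in duplicate plates.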
# IMPase inh: qHTS Assay for Identifying the Cell-Membrane Permeable IMPase Inhibitors | Inositol monophosphatase 1 (Rattus norvegicus), P97697 | CHO-M1 cells, IP1 accumulation, HTRF TR-FRET ratio | inhibition (IP1 accumulation), % at 46.1 µM | 120,000 tested, under 10 active | AID 901, 2007; active = well fitted curve in the direction sought with a large enough effect in the signal ratio, not every such curve was filed as active; inconclusive = small, poorly fitted or top-dose-only effect, or a change in a side signal; inactive = no such curve, though single readings can be large or run the other way; the % refers to the signal ratio;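 note: cells stimulated with carbachol in lithium chloride buffer; plate controls were DMSO basal wells for no effect and reference inhibitor wells for full effect; higher means more IMPase inhibition seen as more IP1 and lower FRET ratio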
# Target sequence (P97697 whole entry, looked up): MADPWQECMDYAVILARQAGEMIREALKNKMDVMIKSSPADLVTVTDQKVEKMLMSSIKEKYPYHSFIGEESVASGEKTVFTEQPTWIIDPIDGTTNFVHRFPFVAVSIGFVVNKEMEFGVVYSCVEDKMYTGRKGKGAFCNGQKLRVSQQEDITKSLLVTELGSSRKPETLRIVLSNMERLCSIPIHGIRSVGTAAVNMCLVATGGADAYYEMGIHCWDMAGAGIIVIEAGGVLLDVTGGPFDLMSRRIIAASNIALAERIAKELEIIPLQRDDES
#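 CHO-M1 cells (CHO stably expressing M1 receptor), compound up to 46 uM final, stimulated with carbachol (50 uM as added) in buffer with 50mM LiCl, pH 7.4, 30 min at 37C. Cytosolic IP1 read by TR-FRET; AC50 from Hill fits.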
# Lamin A splicing: qHTS Assay for Modulators of Lamin A Splicing; 200,000 compounds, 0.01% hits; Potency, µM (highest dose often 46.1 µM), without a hit: top-dose ratio change, negative = inhibition, hits mostly inhibitors; HeLa LMNA splicing GFP/RFP minigene ratio, 48 h; active = well fitted inhibition curve with a large enough effect in the signal ratio, with a control signal flat, not every such curve was filed as active; inconclusive = small, poorly fitted or top-dose-only effect, or effect the other way, or a change in a side signal; the % refers to the signal ratio; note: potency is the fitted concentration of half-maximal effect; % is set by controls: 0 for no effect and ±100 for the full control effect
#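 Read-out is the ratio of GFP to DsRed2 object intensity, acquired by 488 nm laser-scanning cytometry on HeLa lamin A-EGFP minigene reporter cells. Compound incubation 48 hrs at 37 °C in Opti-MEM with 2% FBS; DMSO 0.5% final.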
# ALDH1A1 block: qHTS Assay for Inhibitors of Aldehyde Dehydrogenase 1 (ALDH1A1) | Aldehyde dehydrogenase 1A1 (Homo sapiens), P00352 | Purified ALDH1A1, NADH fluorescence, propionaldehyde substrate | Potency, µM (series often up to 75.3 µM), inactives show at the top dose activity, negative = inhibition, hits mostly inhibitors | 220,000 compounds, 7.3% hits;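 note: potency is the fitted concentration of half-maximal effect; plate controls were no enzyme wells and a reference inhibitor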
# Target sequence (P00352 whole entry, looked up): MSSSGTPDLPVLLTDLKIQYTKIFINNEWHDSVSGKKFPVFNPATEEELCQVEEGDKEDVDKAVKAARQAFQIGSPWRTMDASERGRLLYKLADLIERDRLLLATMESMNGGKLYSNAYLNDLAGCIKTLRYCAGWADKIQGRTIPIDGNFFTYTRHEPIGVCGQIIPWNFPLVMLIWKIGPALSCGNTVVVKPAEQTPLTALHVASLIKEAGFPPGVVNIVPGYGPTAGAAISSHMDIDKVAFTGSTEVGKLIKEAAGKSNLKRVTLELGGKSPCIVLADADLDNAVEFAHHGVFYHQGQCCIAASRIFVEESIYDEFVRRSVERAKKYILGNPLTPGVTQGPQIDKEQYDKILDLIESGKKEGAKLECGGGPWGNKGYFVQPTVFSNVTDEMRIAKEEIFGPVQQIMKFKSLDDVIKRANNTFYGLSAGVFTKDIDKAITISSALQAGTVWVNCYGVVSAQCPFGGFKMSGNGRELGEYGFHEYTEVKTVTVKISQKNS
# HPGD inh: qHTS Assay for Inhibitors of HPGD (15-Hydroxyprostaglandin Dehydrogenase); 15-hydroxyprostaglandin dehydrogenase [NAD(+)] (Homo sapiens), P15428; purified HPGD, NADH fluorescence kinetic, PGE2 substrate; Potency, µM, without a hit: at the top dose activity change, negative = inhibition, most hits filed as inhibitors; 150,000 compounds, 4.3% hits; AID 894, 2007; note: potency is the fitted concentration of half-maximal effect; % is set by controls: 0 for no effect and ±100 for the full control effect
#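 20 nM HPGD preincubated 15 min at room temperature with compound in 50 mM Tris-HCl pH 8, 0.01% Tween 20. Started with 1 mM NAD+ and 30 uM prostaglandin E2; NADH fluorescence (360/450 nm) read 5 times over 30-s intervals, last minus first.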
# KinaseGlo FLuc: Counterscreen for Luciferase (Kinase-Glo TM) Inhibition; Luciferin 4-monooxygenase (Photuris pensylvanica), Q27757; Kinase-Glo luciferase, ATP luminescence, 8 min; Potency, µM (series often up to 38.3 µM), for inactives: at the top dose activity change, negative = inhibition, most hits filed as inhibitors; 200,000 compounds, 0.28% hits; AID 1379, 2008; active = well fitted inhibition curve with a large enough effect; inconclusive = small, poorly fitted or top-dose-only effect; note: potency is the fitted concentration of half-maximal effect; % is set by controls: 0 for no effect and ±100 for the full control effect; nearly all actives have a fitted effect of over 60% in size
#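 Compound is pinned into ATP-containing buffer (10 uM ATP, imidazole pH 7.2, 7 mM MgCl2). Kinase-Glo luciferase reagent is then added. Light output is recorded following an 8-min room-temperature incubation.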
# HPGD inh conf: Confirmation qHTS Assay for Inhibitors of HPGD (15-Hydroxyprostaglandin Dehydrogenase) | 90 compounds, 90% hits | Potency, µM (highest dose often 57.1 µM), inactives show at the highest dose activity change, negative = inhibition, most hits filed as inhibitors | recombinant HPGD, NADH fluorescence, PGE2 substrate | AID 2429, 2010 | shares compounds with HPGD inh; calls by dose curve
# * = called active by the depositor; ? = inconclusive; . = not tested or not shown; [ ] = remark or other dose. Unless noted, calls come from the whole dose curve; as a rule, active = well fitted inhibition curve with a large enough effect (not every such curve was filed as active); inconclusive = small, poorly fitted or top-dose-only effect, or another doubt; inactive = no such curve, though single readings can be large or run the other way.
SMILES,PNC assembly inh,IMPase inh,Lamin A splicing,ALDH1A1 block,HPGD inh,KinaseGlo FLuc,others
CSc1ccc(/C=C(\C#N)C(=O)NC2CCCCC2C)cc1 (centres undefined),?,.,?,?,-14.2%,2.5%,
CN(CC(=O)N1CCCCCC1)S(=O)(=O)c1cccc2cccnc12,-6.6,-1.4,-0.3%,?,-14.8%,-4.5%,
CN(C)c1ccc(/C=N/NC(=O)c2ccnn2C)cc1,.,.,.,?,.,1.78µM*,
O=C(O)/C(=C\c1cccc([N+](=O)[O-])c1)c1ccc(S(=O)(=O)N2CCCCC2)s1,.,.,.,3.98µM*,.,.,
CCCC(C)NC(=O)c1ccc(F)cc1 (centres undefined),-82.2*,2.9,-4.9%,39.8µM*,?,-5.3%,
Cc1cc(C)nc(Sc2ccc(C=O)cc2[N+](=O)[O-])n1,.,.,-1.9%[46 µM],7.08µM*,.,0.2%,
COc1ccc(-c2noc(CCC(=O)N3CCC(C)CC3)n2)cc1,-29.4,-3.8,-22.4%,?,5.01µM*,-3.8%,
Cc1ccc(NC(=O)c2ccoc2C)cc1C,27.3,.,-0.7%,5.4%,-13.0%,10µM*,
COc1ccc(C(=O)NCC(=O)OCC(=O)c2ccc3c(c2)OCCO3)cc1,-9.0,4.6,0.3%,7.94µM*,-12.8%,2.2%,
CCC(=O)OC1=CN(Cc2ccccc2)S(=O)(=O)c2ccccc21,.,.,-8.2%[46 µM],.,.,.,
COC(=O)CSc1nc2nc(C)c(Br)cc2[nH]1,-22.1,-8.3,-2.7%,-8.7%,-17.3%,-2.7%,HPGD inh conf=?
CC(C)Cc1nc2oc3c(NCc4cccnc4)ncnc3c2c2c1CCC2,?,?,?,?,?,8.8%,
CC1CCc2c(sc3nnn(Cc4ccc(F)cc4)c(=O)c23)C1 (centres undefined),.,4.1,.,.,.,.,
COC(=O)c1ccc(NC(=O)CNCc2ccncc2)cc1,-18.9,.,-6.5%,22.4µM*,0.0%,3.1%,
COC(=O)c1cccc(NC(=O)c2cccnc2)c1,80.2,4.2,-3.0%,6.1%,-10.0%,-3.4%,
O=C(C1=C(O)C(=O)N(c2ncccn2)C1c1ccc(Cl)cc1)c1ccco1 (centres undefined),54.1,?,-2.5%,?,-13.2%,2.2%,
O=S(=O)(Nc1ccc(Cl)cn1)c1cccc(S(=O)(=O)c2ccccc2)c1,.,.,.,20µM*,.,-1.1%,
Cc1ccc(N2CC(C(=O)Nc3ccc(S(=O)(=O)Nc4nccs4)cc3)CC2=O)cc1 (centres undefined),.,.,.,20µM*,.,.,
CCOc1ccc(C(=O)Nc2cccc(-c3nc4cc(Cl)cc(Cl)c4o3)c2)cc1,.,-1.8,.,.,.,.,
S=C(c1ccc(-c2ccc(Cl)cc2)o1)N1CCCCC1,-3.8,6.2,-2.2%,?,-21.8%,-0.5%,
C[C@@H](C(=O)Nc1ccc2ccccc2c1)[C@@H]1C[C@@]1(C)[C@@H](NS(=O)(=O)c1ccc(-c2ccccc2)cc1)c1ccccc1,.,.,.,2.0%,-13.7%,-1.3%,
Cc1cccc(NC(=O)c2c(C)cc(C)nc2SCC(=O)c2ccccc2)c1,.,.,-17.4%[46 µM],.,.,.,
COc1ccc(-c2nc3cnc(OC)nc3n(C3CC3)c2=O)cc1,.,.,.,?,?,-6.5%,
Cc1cccc(C)c1NC(=O)CSc1nnc(-c2ccoc2C)n1C,?,4.7,3.9%,-0.6%,-16.9%,1.6%,
CCOc1ccc(N2C(=O)CC(Sc3ncccn3)C2=O)cc1 (centres undefined),18.5,-4.6,8.4%,22.4µM*,0.5%,0.7%,
SMILES,PNC assembly inh,IMPase inh,Lamin A splicing,ALDH1A1 block,HPGD inh,KinaseGlo FLuc,others
O=S(=O)(NCCCCCNS(=O)(=O)c1ccccc1)c1ccccc1,-91.0*,4.9,?,0.562µM*,-11.1%,-1.8%,
COCC(=O)N1CCC2(CC1)CCN(c1ccncc1)CC2,.,.,.,11.9%,-0.3%,-1.5%,
COc1cnn(-c2ccc(C)cc2)c(=O)c1Br,.,.,.,-15.0%,.,-5.1%,
CCN1CCN(c2csc3ccc(Br)cc3c2=O)CC1,.,.,-3.2%[46 µM],.,.,.,
CCOC(=O)C1CCCN(C(=O)c2ccco2)C1 (centres undefined),-10.3,-7.6,-5.7%,8.91µM*,-2.6%,1.7%,
Cc1cccc(NC(=O)CN2C(=O)N/C(=C/c3ccc(C)o3)C2=O)c1,-1.4,-3.9,-13.5%,10µM*,-24.1%,2.3%,
Cc1ccc(CNC(=O)c2ccc(Cl)cc2[N+](=O)[O-])cc1,6.4,-4.6,0.3%,2.9%,0.199µM*,0.0%,HPGD inh conf=2µM*
N#Cc1cc2c(nc1SCc1cccnc1)CCC2,-8.1,2.9,1.4%,?,-19.9%,1.9%,
CC(Sc1nnnn1-c1ccccc1)C(=O)Nc1ccccc1-c1ccccc1 (centres undefined),-134.0*,.,?,?,-1.0%,-1.5%,
O=C(N/C(=C\c1ccco1)C(=O)N1CCCC1)c1cccs1,?,2.3,-9.2%,3.2%,-6.3%,1.7%,
COCCNC(=O)c1nn2cccnc2c1Cl,-8.5,0.6,14.1%,3.6%,?,-2.7%,
Cc1cnc(CNc2ncncc2-c2c(C)noc2C)cn1,.,.,?,-2.7%,.,.,
CCN(CC)c1ccc(/C=C2/C(=O)c3ccc(C(=O)O)cc3C2=O)cc1,-13.1,.,-11.4%,8.91µM*,11.2µM*,-11.0%,
CON(C)C(=O)c1nnc2c(n1)[nH]c1ccccc12,.,.,.,-5.1%[13.5 µM],.,.,
Cc1ccccc1CSc1nc2ccccc2c(=O)[nH]1,118.0,.,17.5%,4.8%,1.58µM*,-3.1%,HPGD inh conf=1µM*
CC(C)(C)c1cc(CCC(=O)NNC(=S)NC(=O)c2ccccc2)cc(C(C)(C)C)c1O,8.3,.,?,?,-18.0%,4.1%,
CC(C)(C)c1nnc(NC(=O)CCn2cnc3ccccc3c2=O)s1,.,.,.,-5.0%,.,-0.8%,
Cc1ccc(C)n1CCN1CCN(C(=O)c2ccco2)CC1,?,12.2,24.2%,0.0%,-2.1%,-1.6%,
COc1ccc(C/C(N)=N/OC(=O)c2cccs2)cc1,.,.,?,-1.5%,.,1.0%,
